Reference: publication PMC5540273 (PLoS ONE, 2017)
“And” between values parts separate entries of the source, which are not always exact repeats. Equal entries are not always repeated. Where two headings read alike, the source gives them in different places.

Columns and labels:
[1] = test system: CAMKK2; details: n = 1
[2] = test system: CASK; details: n = 1
[3] = test system: T1, CDC2L1; details: n = 1
T1 construct: gene CDK11B

[4] = test system: CDC2L2; details: n = 1
[5] = test system: T2, CDC2L5; details: concentration: 1 μM, replicates: in singlicate; n = 1
T2 construct: gene CDK13

[6] = test system: T3, CDK11; details: n = 1
T3 construct: gene CDK19

[7] = test system: CDK2; details: n = 1
[8] = test system: CDK3; details: n = 1
[9] = test system: CDK4-cyclinD1; details: concentration: 1 μM, replicates: in singlicate; n = 1
[10] = test system: CDK4-cyclinD3; details: n = 1
[11] = concentration: 1 μM, replicates: in singlicate
[12] = concentration: 1 μM,replicates: in singlicate, 1 µM
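Further: KINOMEscan kinase panel screen.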

SMILES | %Inh [1, 11] [%] | %Inh [2, 11] [%] | %Inh [3, 11] [%] | %Inh [4, 11] [%] | %Inh [5] [%] | %Inh [6, 11] [%] | %Inh [7, 11] [%] | %Inh [8, 11] [%] | %Inh [9] [%] | %Inh [10, 11] [%] | %Inh [1, 12] | %Inh [2, 12] | %Inh [3, 12] | %Inh [4, 12] | %Inh [6, 12] | %Inh [7, 12] | %Inh [8, 12] | %Inh [10, 12]
CN1C(=O)C(Nc2ccc(Cl)c(C(=O)O)c2)=C(c2ccc(Cl)cc2)C1=O [SB-404290] | 0 | 3 | 0 | 0 | 1 | 0 | 13 | 6 | 0 | 0 |  |  |  |  |  |  |  | 
Cc1cc(N2Cc3ccccc3C2)nc(Nc2ccc(S(=O)(=O)N3CCOCC3)cc2)n1.Cl [GSK1669917] | 0 | 7 | 0 | 23 | 0 | 0 | 0 | 0 | 0 | 0 |  |  |  |  |  |  |  | 
CS(=O)(=O)c1ccc(-c2c(-c3ncn[nH]3)sc(N3CCOCC3)c2C#N)cc1 | 19 | 0 | 9 | 10 | 0 | 0 | 0 | 17 | 0 | 0 |  |  |  |  |  |  |  | 
Cc1ccc(NC(=O)Nc2cc(C(C)(C)C)nn2-c2ccccc2)cc1 [GSK1014915] | 0 | 12 | 31 | 7 | 0 | 62 | 0 | 8 | 0 | 4 |  |  |  |  |  |  |  | 
Fc1cc(Cl)ccc1Nc1ccnc2cc(I)ccc12 [GW551191] | 0 | 24 | 0 | 0 | 0 | 16 | 0 | 0 | 0 | 0 |  |  |  |  |  |  |  | 
Cc1cccc(-c2nc(C)cc(Nc3ccncc3)n2)n1 [GSK257997] | 12 | 19 | 100 | 17 | 0 | 12 | 0 | 0 | 0 | 0 |  |  |  |  |  |  |  | 
CC(=O)Nc1nc2cnc(Nc3cc(NC(=O)c4cccc(CCC#N)c4)ccc3C)nc2s1 | 0 | 10 | 6 | 9 | 36 | 2 | 3 | 0 | 0 | 0 |  |  |  |  |  |  |  | 
COc1ccc(CNC(=O)NC2CCN(c3ccnc(Nc4cc(OC)c(OC)c(OC)c4)n3)C2)cc1 (stereo not shown) [GSK1379748] | 12 | 10 | 0 | 14 | 0 | 2 | 0 | 0 | 6 | 0 |  |  |  |  |  |  |  | 
COc1cccc(NC(=O)NC2CCN(c3ccnc(Nc4ccc(F)cc4)n3)C2)c1 (stereo not shown) [GSK1379721] | 14 | 7 | 0 | 14 | 0 | 59 | 0 | 18 | 0 | 0 |  |  |  |  |  |  |  | 
Cc1ccc(C(=O)Nc2ccc(Nc3ccnc4cc(-c5ccccn5)ccc34)cc2O)cc1.Cl [GW440146] | 0 | 3 | 0 | 11 | 0 | 0 | 0 | 5 | 16 | 0 |  |  |  |  |  |  |  | 
CC(C)(C)c1ccc(C(=O)Nc2cn3cc(-c4cccnc4)ccc3n2)cc1 | 18 | 0 | 11 | 17 | 0 | 9 | 3 | 10 | 29 | 0 |  |  |  |  |  |  |  | 
C[C@@H]1CCCCN1c1cc(-c2ccc3c(N)n[nH]c3c2)nc(N)n1 [GSK2258759] | 26 | 11 | 0 | 18 | 0 | 4 | 0 | 15 | 0 | 7 |  |  |  |  |  |  |  | 
O=C(Nc1ccc2c(c1)OCO2)NC1CCN(c2ccnc(Nc3ccc(F)cc3)n2)C1 (stereo not shown) [GSK1379724] | 3 | 21 | 0 | 0 | 0 | 40 | 0 | 8 | 0 | 0 |  |  |  |  |  |  |  | 
Cc1c(Cn2ccn3c(=O)cc(N4CCOCC4)nc23)cccc1C(F)(F)F [GSK2289044] | 18 | 14 | 0 | 13 | 0 | 0 | 0 | 9 | 0 | 0 |  |  |  |  |  |  |  | 
CC(C)(C)c1ccc(C(=O)Nc2cn3cc(Cl)ccc3n2)cc1 | 14 | 18 | 0 | 0 | 6 | 16 | 0 | 0 | 11 | 0 |  |  |  |  |  |  |  | 
Cn1cncc1-c1ccc2ncnc(Nc3ccc(OCc4ccccc4)cc3)c2c1 [GW320571] | 0 | 0 | 0 | 0 | 0 | 10 | 4 | 2 | 0 | 13 |  |  |  |  |  |  |  | 

SMILES | %Inh [1, 11] [%] | %Inh [2, 11] [%] | %Inh [3, 11] [%] | %Inh [4, 11] [%] | %Inh [5] [%] | %Inh [6, 11] [%] | %Inh [7, 11] [%] | %Inh [8, 11] [%] | %Inh [9] [%] | %Inh [10, 11] [%] | %Inh [1, 12] | %Inh [2, 12] | %Inh [3, 12] | %Inh [4, 12] | %Inh [6, 12] | %Inh [7, 12] | %Inh [8, 12] | %Inh [10, 12]
Cc1cccc(-c2nc(-c3ccc(S(C)(=O)=O)cc3)sc2-c2ccnc(NCCc3ccccc3)c2)c1 | 0 | 18 | 6 | 0 | 44 | 0 | 0 | 0 | 0 | 0 |  |  |  |  |  |  |  | 
Cc1cc(-c2ccc3c(c2)CC[C@@H](N[C@@H](C)c2ccccc2)C3)cnc1N.Cl [GW412617] | 23 | 0 | 0 | 2 | 0 | 40 | 12 | 6 | 0 | 0 |  |  |  |  |  |  |  | 
O=c1cc(N2CCOCC2)nc2n(Cc3cccc(Cl)c3Cl)ccn12 [GSK2286295] | 16 | 9 | 13 | 16 | 0 | 23 | 0 | 0 | 0 | 0 |  |  |  |  |  |  |  | 
CSc1nn2c(=O)cc(N3CCOCC3)nc2n1Cc1cccc(C(F)(F)F)c1C [GSK2363608] |  |  |  |  | 0 |  |  |  | 0 |  | 14% and 0% | 19% and 16% | 3% and 0% | 25% and 0% | 5% and 35% | 6% and 0% | 17% and 0% | 6% and 0%
COc1cc2nccc(Nc3ccc(NC(=O)c4ccc(C)cc4)c(O)c3)c2cc1OC.Cl [GW440132] | 32 | 2 | 0 | 3 | 0 | 5 | 0 | 9 | 0 | 0 |  |  |  |  |  |  |  | 
COc1ccc(C2=C(Nc3cccc(C(=O)O)c3)C(=O)NC2=O)cc1 [SB-390765] | 7 | 15 | 17 | 13 | 8 | 0 | 12 | 7 | 0 | 0 |  |  |  |  |  |  |  | 
COc1ccc(Nc2nccc(-c3cccc(NC(=O)c4cc5cc(F)ccc5[nH]4)c3)n2)cc1 [GSK1229782] | 29 | 14 | 4 | 24 | 0 | 24 | 17 | 20 | 17 | 0 |  |  |  |  |  |  |  | 
O=C(Nc1ccccc1)Nc1cccc(Oc2ccc3nccn3n2)c1 | 0 | 16 | 0 | 5 | 0 | 0 | 0 | 10 | 24 | 0 |  |  |  |  |  |  |  | 
Cc1nnc(-c2ccc3occ(-c4ccc(S(C)=O)cc4)c3c2)[nH]1 (stereo not shown) | 14 | 0 | 0 | 0 | 11 | 0 | 2 | 7 | 0 | 2 |  |  |  |  |  |  |  | 
COc1cc(Nc2nccc(N3CCC(NC(=O)Nc4cc(C)ccc4C)C3)n2)cc(OC)c1OC (stereo not shown) [GSK1379762] | 0 | 42 | 0 | 0 | 0 | 17 | 0 | 15 | 0 | 0 |  |  |  |  |  |  |  | 
Cc1ccccc1-n1cnc2c(N)ncnc21 [SKF-97510] | 8 | 0 | 0 | 1 | 0 | 0 | 0 | 0 | 0 | 0 |  |  |  |  |  |  |  | 
O=C(Nc1n[nH]c2nc(-c3nccs3)c(Br)cc12)C1CCCC1 [SB-742609] | 0 | 19 | 100 | 0 | 0 | 0 | 86 | 60 | 41 | 14 |  |  |  |  |  |  |  | 
COc1ccccc1CNC(=O)c1cc(C(=O)c2ccccc2C)c[nH]1 [GSK364507] | 5 | 12 | 0 | 19 | 0 | 15 | 0 | 10 | 0 | 7 |  |  |  |  |  |  |  | 
Cc1ccc(-c2cc(-c3c[nH]nc3-c3ccccn3)ccn2)cc1 [GW684088] | 26 | 0 | 0 | 17 | 0 | 16 | 0 | 0 | 28 | 0 |  |  |  |  |  |  |  | 
O=C(Nc1n[nH]c2nc(-c3nccs3)c(Br)cc12)C1CC1 [SB-742251] | 0 | 42 | 0 | 0 | 13 | 0 | 81 | 50 | 65 | 25 |  |  |  |  |  |  |  | 
